Experimental data taken from the supplement of paper PMC10849652.
Of roughly 7,900 targets only a part is listed; those with a hit were picked by preference. About 0.6% of all pairs of compound and target were hits. Values without a mark were called inactive.

Key:
Assay in all cases: log2 fold change, soluble protein after heating vs DMSO (PISA); higher = thermal stabilisation; K562 cells, 10 uM, 30 min; active = over 0.2 and 3.5 SD of the protein, either way, in both replicates (recomputed)
[1] = compound: COC1=CC=C(C=C1)CN2C=CC3=C2C=C(C=C3)C(=O)NO
Procedure, shortened: (§1)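 K562 cells at 2×10^6 cells/mL were treated for 30 min with 10 μM compound, and aliquots were heated for 3 min over 48°C-58°C before pooling. Extraction used PBS with 0.5% NP-40 at 4°C, and soluble protein was the supernatant after 21,000xg for 90 min, measured by TMTpro 16plex LC-MS/MS with channel sums equalised. Thermal stability values, relative to control samples and from duplicates, are log2 fold changes.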

filanesib = compound: CON(C)C(=O)N1N=C(c2cc(F)ccc2F)S[C@@]1(CCCN)c1ccccc1 [filanesib]
Procedure, shortened: as §1

zotarolimus = compound: CO[C@H]1C[C@@H]2CC[C@@H](C)[C@@](O)(O2)C(=O)C(=O)N2CCCC[C@H]2C(=O)O[C@H]([C@H](C)C[C@@H]2CC[C@H](n3cnnn3)[C@H](OC)C2)CC(=O)[C@H](C)/C=C(\C)[C@@H](O)[C@@H](OC)C(=O)[C@H](C)C[C@H](C)/C=C/C=C/C=C/1C [zotarolimus]
Procedure, shortened: as §1

idasanutlin = compound: COc1cc(C(=O)O)ccc1NC(=O)[C@@H]1N[C@@H](CC(C)(C)C)[C@](C#N)(c2ccc(Cl)cc2F)[C@H]1c1cccc(Cl)c1F [idasanutlin]
Procedure, shortened: as §1

alisertib = compound: COc1cc(Nc2ncc3c(n2)-c2ccc(Cl)cc2C(c2c(F)cccc2OC)=NC3)ccc1C(=O)O [alisertib]
Procedure, shortened: as §1

[2] = compound: COc1cc2nc(-c3cc(F)ccc3O)nc(N[C@@H]3CNC[C@H]3C(C)(C)O)c2cc1OC
Procedure, shortened: as §1

gefitinib = compound: COc1cc2ncnc(Nc3ccc(F)c(Cl)c3)c2cc1OCCCN1CCOCC1 [gefitinib]
Procedure, shortened: as §1

[3] = compound: COc1cccc2cc(-c3nc([C@H]4CC[C@H](C(=O)O)CC4)n4ncnc(N)c34)[nH]c12
Procedure, shortened: as §1

lapatinib = compound: CS(=O)(=O)CCNCc1ccc(-c2ccc3ncnc(Nc4ccc(OCc5cccc(F)c5)c(Cl)c4)c3c2)o1 [lapatinib]
Procedure, shortened: as §1

pictilisib = compound: CS(=O)(=O)N1CCN(Cc2cc3nc(-c4cccc5[nH]ncc45)nc(N4CCOCC4)c3s2)CC1 [pictilisib]
Procedure, shortened: as §1

UniProt O95319, sequence (O95319 whole entry, looked up): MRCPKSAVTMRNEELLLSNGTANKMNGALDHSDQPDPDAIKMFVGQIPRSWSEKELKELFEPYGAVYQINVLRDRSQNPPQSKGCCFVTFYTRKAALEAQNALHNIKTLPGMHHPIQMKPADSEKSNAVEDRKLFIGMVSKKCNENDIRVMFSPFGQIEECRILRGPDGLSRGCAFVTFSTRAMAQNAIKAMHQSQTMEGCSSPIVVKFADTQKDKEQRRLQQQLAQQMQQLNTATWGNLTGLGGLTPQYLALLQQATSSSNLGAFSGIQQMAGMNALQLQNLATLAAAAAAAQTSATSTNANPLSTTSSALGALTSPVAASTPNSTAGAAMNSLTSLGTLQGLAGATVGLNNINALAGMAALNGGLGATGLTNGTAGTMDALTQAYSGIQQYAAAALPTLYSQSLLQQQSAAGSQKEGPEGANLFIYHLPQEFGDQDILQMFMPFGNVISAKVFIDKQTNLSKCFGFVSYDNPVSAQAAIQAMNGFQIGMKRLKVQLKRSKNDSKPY
UniProt Q00536, sequence (Q00536 whole entry, looked up): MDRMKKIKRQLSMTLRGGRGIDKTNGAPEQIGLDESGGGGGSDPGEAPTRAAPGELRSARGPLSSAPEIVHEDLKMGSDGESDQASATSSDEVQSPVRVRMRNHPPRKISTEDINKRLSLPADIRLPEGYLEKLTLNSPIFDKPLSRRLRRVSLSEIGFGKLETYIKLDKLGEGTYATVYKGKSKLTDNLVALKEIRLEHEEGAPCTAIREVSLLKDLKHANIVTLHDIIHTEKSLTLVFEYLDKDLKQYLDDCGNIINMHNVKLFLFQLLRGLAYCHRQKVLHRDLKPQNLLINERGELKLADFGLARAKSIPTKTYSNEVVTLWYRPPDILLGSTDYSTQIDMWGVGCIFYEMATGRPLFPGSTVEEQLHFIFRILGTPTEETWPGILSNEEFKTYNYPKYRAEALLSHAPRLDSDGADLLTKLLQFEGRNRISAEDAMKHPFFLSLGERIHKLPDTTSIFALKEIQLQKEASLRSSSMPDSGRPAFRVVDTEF
UniProt Q16740, sequence (Q16740 whole entry, looked up): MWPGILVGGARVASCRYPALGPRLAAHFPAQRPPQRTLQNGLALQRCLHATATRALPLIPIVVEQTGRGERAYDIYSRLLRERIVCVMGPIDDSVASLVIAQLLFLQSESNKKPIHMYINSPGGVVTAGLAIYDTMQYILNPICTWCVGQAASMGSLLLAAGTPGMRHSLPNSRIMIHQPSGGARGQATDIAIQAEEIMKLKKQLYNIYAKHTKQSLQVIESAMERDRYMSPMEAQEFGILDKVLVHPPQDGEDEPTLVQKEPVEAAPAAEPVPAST
UniProt P51790, sequence (P51790 whole entry, looked up): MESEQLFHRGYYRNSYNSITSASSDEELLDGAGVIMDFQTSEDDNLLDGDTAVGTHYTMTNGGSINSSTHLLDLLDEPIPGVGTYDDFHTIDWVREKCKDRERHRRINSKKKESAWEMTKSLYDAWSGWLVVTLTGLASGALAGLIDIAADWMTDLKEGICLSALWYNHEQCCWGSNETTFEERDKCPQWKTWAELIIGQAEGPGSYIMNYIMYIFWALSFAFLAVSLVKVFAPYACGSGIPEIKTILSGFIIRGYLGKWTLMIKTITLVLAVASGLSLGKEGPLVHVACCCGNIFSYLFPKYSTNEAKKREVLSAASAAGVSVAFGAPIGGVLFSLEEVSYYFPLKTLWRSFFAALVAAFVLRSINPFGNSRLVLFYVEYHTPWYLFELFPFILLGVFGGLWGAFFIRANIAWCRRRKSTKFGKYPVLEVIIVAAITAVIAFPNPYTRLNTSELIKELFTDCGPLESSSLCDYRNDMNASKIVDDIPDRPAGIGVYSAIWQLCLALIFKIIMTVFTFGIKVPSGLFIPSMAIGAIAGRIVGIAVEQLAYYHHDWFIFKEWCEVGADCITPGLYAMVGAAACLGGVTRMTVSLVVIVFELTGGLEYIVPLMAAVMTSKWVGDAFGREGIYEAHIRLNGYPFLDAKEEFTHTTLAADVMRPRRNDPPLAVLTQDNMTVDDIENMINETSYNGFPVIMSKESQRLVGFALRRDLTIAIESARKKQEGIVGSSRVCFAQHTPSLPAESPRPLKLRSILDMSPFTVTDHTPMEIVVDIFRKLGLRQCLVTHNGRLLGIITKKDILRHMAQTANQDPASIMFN
UniProt Q14677, sequence (Q14677 whole entry, looked up): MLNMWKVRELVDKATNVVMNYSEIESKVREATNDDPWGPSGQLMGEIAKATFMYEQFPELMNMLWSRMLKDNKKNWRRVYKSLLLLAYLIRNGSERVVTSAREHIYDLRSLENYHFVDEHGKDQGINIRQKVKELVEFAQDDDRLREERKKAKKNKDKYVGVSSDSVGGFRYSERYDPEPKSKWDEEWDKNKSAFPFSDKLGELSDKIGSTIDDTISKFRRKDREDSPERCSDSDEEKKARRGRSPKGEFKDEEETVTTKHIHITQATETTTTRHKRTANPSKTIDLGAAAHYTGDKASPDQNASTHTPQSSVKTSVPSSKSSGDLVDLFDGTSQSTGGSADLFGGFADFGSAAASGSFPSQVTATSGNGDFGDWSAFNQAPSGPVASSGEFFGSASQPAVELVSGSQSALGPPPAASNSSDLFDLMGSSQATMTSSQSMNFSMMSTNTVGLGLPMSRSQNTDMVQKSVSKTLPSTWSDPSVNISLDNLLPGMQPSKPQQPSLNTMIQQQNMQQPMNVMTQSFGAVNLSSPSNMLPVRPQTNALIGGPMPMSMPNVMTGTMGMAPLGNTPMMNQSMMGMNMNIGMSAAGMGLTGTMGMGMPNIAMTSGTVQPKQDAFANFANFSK
UniProt Q7KZN9, sequence (Q7KZN9 whole entry, looked up): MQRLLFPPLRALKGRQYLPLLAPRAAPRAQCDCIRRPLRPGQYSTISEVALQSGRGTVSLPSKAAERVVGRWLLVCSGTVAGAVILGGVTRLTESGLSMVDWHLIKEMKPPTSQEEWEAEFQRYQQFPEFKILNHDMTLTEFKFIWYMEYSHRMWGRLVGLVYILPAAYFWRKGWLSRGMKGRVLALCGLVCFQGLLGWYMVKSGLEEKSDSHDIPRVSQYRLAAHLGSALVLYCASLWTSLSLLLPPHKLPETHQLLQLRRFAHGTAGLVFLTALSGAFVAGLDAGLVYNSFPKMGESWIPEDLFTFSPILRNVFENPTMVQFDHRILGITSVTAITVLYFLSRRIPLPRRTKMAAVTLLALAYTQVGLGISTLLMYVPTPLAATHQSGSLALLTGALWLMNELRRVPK
UniProt Q8IUI8, sequence (Q8IUI8 whole entry, looked up): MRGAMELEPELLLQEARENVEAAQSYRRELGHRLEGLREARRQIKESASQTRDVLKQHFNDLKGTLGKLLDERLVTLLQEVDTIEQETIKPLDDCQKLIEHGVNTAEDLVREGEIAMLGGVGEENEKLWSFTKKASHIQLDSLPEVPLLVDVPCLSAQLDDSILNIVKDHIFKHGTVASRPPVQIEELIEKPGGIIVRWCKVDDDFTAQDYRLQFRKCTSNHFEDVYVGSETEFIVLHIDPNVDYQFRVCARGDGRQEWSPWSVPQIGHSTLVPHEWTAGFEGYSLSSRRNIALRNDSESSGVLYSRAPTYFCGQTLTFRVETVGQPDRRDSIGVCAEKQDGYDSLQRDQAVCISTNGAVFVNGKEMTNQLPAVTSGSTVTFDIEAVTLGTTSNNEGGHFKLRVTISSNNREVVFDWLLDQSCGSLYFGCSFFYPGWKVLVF
UniProt Q96MX0, sequence (Q96MX0 whole entry, looked up): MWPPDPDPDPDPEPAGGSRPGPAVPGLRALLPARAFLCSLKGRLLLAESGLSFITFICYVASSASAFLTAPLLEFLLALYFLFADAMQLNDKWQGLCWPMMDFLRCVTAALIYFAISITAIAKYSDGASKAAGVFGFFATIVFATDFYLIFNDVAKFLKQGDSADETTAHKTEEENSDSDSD
UniProt Q9Y6K0, sequence (Q9Y6K0 whole entry, looked up): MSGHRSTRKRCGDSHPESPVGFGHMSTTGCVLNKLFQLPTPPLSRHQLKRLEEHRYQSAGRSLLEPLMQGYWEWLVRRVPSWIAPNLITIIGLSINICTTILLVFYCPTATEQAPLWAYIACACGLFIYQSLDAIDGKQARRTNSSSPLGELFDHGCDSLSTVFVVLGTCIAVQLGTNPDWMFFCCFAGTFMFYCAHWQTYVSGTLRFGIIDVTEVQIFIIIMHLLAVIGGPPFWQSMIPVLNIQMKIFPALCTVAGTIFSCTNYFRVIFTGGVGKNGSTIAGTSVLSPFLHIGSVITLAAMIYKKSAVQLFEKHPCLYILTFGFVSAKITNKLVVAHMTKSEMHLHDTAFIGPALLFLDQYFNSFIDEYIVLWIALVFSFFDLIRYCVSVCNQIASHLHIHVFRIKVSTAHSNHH
UniProt Q6P5X5, sequence (Q6P5X5 whole entry, looked up): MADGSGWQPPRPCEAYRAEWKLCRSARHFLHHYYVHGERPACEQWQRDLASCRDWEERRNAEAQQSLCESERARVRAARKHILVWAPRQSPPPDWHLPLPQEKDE
UniProt P11802, sequence (P11802 whole entry, looked up): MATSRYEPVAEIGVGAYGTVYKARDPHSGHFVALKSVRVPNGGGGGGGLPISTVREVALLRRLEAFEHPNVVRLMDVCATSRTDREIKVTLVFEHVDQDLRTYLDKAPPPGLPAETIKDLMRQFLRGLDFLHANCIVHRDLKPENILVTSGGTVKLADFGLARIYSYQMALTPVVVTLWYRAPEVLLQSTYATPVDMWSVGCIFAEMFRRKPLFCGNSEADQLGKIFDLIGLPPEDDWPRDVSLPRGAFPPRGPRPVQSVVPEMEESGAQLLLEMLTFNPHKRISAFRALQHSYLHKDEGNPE
UniProt Q9NPF2, sequence (Q9NPF2 whole entry, looked up): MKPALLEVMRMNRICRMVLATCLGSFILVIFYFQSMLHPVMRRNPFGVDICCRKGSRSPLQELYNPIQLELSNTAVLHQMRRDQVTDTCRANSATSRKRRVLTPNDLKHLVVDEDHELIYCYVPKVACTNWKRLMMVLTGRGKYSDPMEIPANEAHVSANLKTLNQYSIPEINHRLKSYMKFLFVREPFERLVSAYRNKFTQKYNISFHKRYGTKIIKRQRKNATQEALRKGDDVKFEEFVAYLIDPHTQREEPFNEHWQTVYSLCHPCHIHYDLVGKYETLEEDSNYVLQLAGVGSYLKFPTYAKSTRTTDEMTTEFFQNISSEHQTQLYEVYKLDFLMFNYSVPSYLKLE

Row | Target | log2 fold change [1] | log2 fold change (filanesib) | log2 fold change (zotarolimus) | log2 fold change (idasanutlin) | log2 fold change (alisertib) | log2 fold change [2] | log2 fold change (gefitinib) | log2 fold change [3] | log2 fold change (lapatinib) | log2 fold change (pictilisib)
1 | CLSPN (UniProt Q9HAW4) | -0.076 | 0.053 | -0.034 | 0.107 | 0.004 | -0.111 | -0.019 | -0.018 | 0.053 | –
2 | CDK5RAP3 isoform 4 (UniProt Q96JB5) | -0.008 | -0.085 | 0.026 | -0.091 | -0.001 | 0.075 | 0.024 | 0.004 | -0.034 | -0.015
3 | CAD (UniProt P27708) | 0.019 | -0.054 | -0.014 | -0.03 | -0.058 | -0.011 | -0.044 | 0.047 | -0.031 | -0.04
4 | CLPP (UniProt Q16740) | -0.03 | -0.017 | 0 | -0.038 | -0.091 | 0.011 | 0.01 | 0.021 | -0.034 | –
5 | CLINT1 isoform 3 (UniProt Q14677) | -0.159 | 0.155 | -0.031 | 0 | -0.105 | 0.074 | 0.148 | -0.041 | 0.014 | –
6 | CELF2 isoform 3 (UniProt O95319) | 0.115 | 0.052 | -0.035 | -0.044 | -0.122 | 0.1 | -0.027 | -0.006 | 0.032 | 0.051
7 | CAMSAP1 isoform 3 (UniProt Q5T5Y3) | 0.011 | -0.015 | 0.045 | 0.091 | 0.039 | 0.169 | -0.034 | 0.056 | 0.095 | 0.118
8 | CLCN3 (UniProt P51790) | -0.158 | -0.12 | -0.099 | -0.095 | -0.016 | 0.031 | 0.045 | 0.058 | -0.06 | –
9 | CLUH (UniProt O75153) | -0.026 | 0.07 | 0.028 | -0.074 | -0.072 | -0.022 | -0.001 | -0.152 | 0.006 | –
10 | CDK16 isoform 2 (UniProt Q00536) | 0.029 | 0.021 | -0.028 | -0.036 | 0.02 | 0.252 | -0.086 | 0.037 | 0.002 | –
11 | CLPX (UniProt O76031) | 0.077 | -0.07 | -0.052 | -0.007 | -0.026 | -0.017 | 0.019 | 0.021 | 0.014 | –
12 | CES2 isoform 4 (UniProt O00748) | -0.099 | 0.055 | 0.078 | 0.053 | 0.023 | -0.044 | 0.03 | -0.145 | 0.161 | 0.103
13 | CNOT1 (UniProt A5YKK6) | 0.002 | -0.019 | 0.02 | -0.032 | -0.022 | 0.053 | -0.021 | -0.031 | 0.02 | -0.046
14 | CDC42SE1 (UniProt Q9NRR8) | -0.011 | -0.049 | 0 | -0.093 | 0.003 | 0.036 | -0.025 | -0.168 | -0.088 | –
15 | CHST11 (UniProt Q9NPF2) | 0.153 | 0.016 | 0.061 | -0.016 | -0.248 | -0.19 | -0.013 | 0.012 | 0.297 | -0.025
16 | CLTB (UniProt P09497) | 0.263 (active) | -0.053 | -0.006 | -0.02 | -0.106 | 0 | 0.017 | 0.028 | -0.014 | –

Row | Target | log2 fold change [1] | log2 fold change (filanesib) | log2 fold change (zotarolimus) | log2 fold change (idasanutlin) | log2 fold change (alisertib) | log2 fold change [2] | log2 fold change (gefitinib) | log2 fold change [3] | log2 fold change (lapatinib) | log2 fold change (pictilisib)
17 | CLASP2 isoform 3 (UniProt O75122) | 0.021 | 0.068 | 0.033 | -0.024 | -0.021 | 0.055 | -0.002 | 0.003 | -0.009 | –
18 | CSTF3 (UniProt Q12996) | -0.008 | -0.041 | -0.033 | -0.087 | -0.056 | 0.176 | -0.005 | 0.022 | -0.012 | 0.066
19 | CLN5 (UniProt O75503) | 0.021 | -0.385 | 0.075 | 0.049 | 0.265 | -0.65 | -0.341 | 0.27 | -0.028 | –
20 | CLUH, A0A494C0R8 | 0.131 | 0.168 | -0.065 | 0.027 | 0.007 | -0.024 | 0.078 | -0.227 | -0.011 | –
21 | C22orf39 (UniProt Q6P5X5) | 0.02 | -0.043 | -0.014 | 0.119 | -0.025 | -0.344 | 0.058 | -0.006 | 0.077 | –
22 | COX15 (UniProt Q7KZN9) | 0.04 | -0.046 | 0.005 | -0.055 | -0.054 | -0.012 | -0.001 | 0.052 | 0.001 | 0.071
23 | CMTM3 (UniProt Q96MX0) | -0.122 | 0.105 | -0.075 | -0.045 | -0.069 | -0.018 | 0.021 | 0.035 | -0.062 | -0.091
24 | CDK4 (UniProt P11802) | -0.111 | 0.09 | -0.071 | 0.061 | 0.062 | -0.049 | 0.017 | -0.057 | -0.031 | –
25 | CKB (UniProt P12277) | -0.031 | -0.097 | 0.061 | -0.047 | -0.093 | -0.007 | 0.002 | 0.01 | 0.016 | 0.022
26 | CNOT4 isoform 6 (UniProt O95628) | -0.057 | 0.017 | -0.023 | -0.001 | -0.036 | 0.037 | -0.007 | -0.012 | -0.008 | 0.036
27 | CLCN3 isoform 2 (UniProt P51790) | 0.057 | -0.151 | -0.031 | -0.008 | 0.03 | -0.064 | -0.015 | 0.04 | 0.008 | –
28 | CBS (UniProt P35520) | -0.225 (active) | -0.05 | 0.044 | 0.014 | -0.073 | 0.024 | 0.007 | 0.011 | -0.026 | 0.043
29 | CCAR1 (UniProt Q8IX12) | 0.018 | -0.105 | 0.011 | -0.041 | -0.056 | -0.02 | 0.027 | 0.014 | 0.003 | -0.072
30 | CEPT1 (UniProt Q9Y6K0) | 0.029 | -0.277 | -0.095 | -0.142 | 0.009 | 0.022 | -0.025 | 0.036 | 0.095 | 0.011
31 | CRLF3 (UniProt Q8IUI8) | -0.006 | -0.049 | 0.016 | 0.039 | 0.005 | -0.05 | 0.018 | 0.014 | 0.035 | 0.051
